Screens: PubChem BioAssay, several laboratories
CHT allo act: CHT positive allosteric modulators, primary screen, cell-based, membrane potential dye, choline EC20. CHT-expressing cells; hits give high values; LV-AA mutant CHT in HEK293 cells. B-score at 10 µM. 310,000 tested, 0.49% active. AID 488977, 2010;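 active means initial fluorescence not abnormally high and integrated response B-score, plate-corrected, over 3 SD above library mean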
Target sequence (Q9GZV3 whole entry, looked up): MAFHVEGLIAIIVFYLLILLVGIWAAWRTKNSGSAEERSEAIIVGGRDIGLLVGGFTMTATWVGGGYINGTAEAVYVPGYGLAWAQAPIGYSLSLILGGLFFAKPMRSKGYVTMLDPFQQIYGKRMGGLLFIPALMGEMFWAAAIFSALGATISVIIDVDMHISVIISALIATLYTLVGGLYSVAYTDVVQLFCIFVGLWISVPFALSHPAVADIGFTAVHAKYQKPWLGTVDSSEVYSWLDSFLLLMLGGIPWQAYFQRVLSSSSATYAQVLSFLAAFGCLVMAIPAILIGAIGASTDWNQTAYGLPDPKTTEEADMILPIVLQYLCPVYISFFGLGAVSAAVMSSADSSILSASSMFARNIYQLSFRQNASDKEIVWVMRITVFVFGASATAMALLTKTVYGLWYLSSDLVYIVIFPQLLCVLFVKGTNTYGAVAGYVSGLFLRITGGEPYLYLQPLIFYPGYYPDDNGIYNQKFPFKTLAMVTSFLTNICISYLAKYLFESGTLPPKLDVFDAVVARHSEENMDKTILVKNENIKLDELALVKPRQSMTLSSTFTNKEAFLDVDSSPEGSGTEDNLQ
CHT inh: inhibitors of human choline transporter CHT. High affinity choline transporter 1 (Homo sapiens), Q9GZV3. CHT-expressing cells, membrane potential dye, choline response; hits give low values. B-score at 10 µM. 310,000 tested, 0.86% active;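 active means B-score over 3 SD under the library average, and starting fluorescence ratio not unusually high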;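 further: choline stimulus applied at its EC90 after an EC20 pre-addition; B-score computed on integrated fluorescence ratio after choline addition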
Kir21 block: inhibitors of mouse Kir2.1 inward-rectifier potassium channel. Inward rectifier potassium channel 2 (Mus musculus), P35561. HEK293-Kir2.1, FluxOR thallium flux fluorescence; hits give low values. B-score at 10 µM. 310,000 tested, 0.85% active. AID 1672, 2009;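 active means fluorescence ratio B-score at or below minus 3 SD of library scores, with starting-brightness B-score within 2 SD, cut at about -4.2 in these data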;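 further: channel flux triggered by added potassium and thallium sulfate stimulus; B-score of peak minus minimum fluorescence over baseline after thallium stimulus; more negative B-score means stronger Kir2.1 block with less thallium influx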
H9c2 TAG inh: inhibitors of triacylglycerol accumulation, primary screen, cell-based, uHTS, fluorescence, H9c2; 230,000 tested, 0.66% active; inhibition, % at 12.5 µM; H9c2 cells, Nile Red lipid (TAG) fluorescence; cells loaded with 200 µM oleic acid; AID 651582, 2012;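 active means pattern-corrected inhibition of lipid staining of at least 50% with the nuclear-stain viability signal not falling by more than 50%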;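 further: 0% = DMSO wells and 100% = triacsin C control wells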
CHT inh conf: CHT inhibitors, confirmation, cell-based, membrane potential dye, duplicate; CHT activity remaining % of control (hits give low values), % at 10 µM; 2,400 tested, 70% active; CHT-expressing cells, choline membrane potential dye; LV-to-AA substituted CHT, HEK293 cells; shares compounds with CHT inh; AID 493221, 2011;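 active means choline transporter activity left, mean of duplicates at 10 µM, below buffer-only control mean minus 3 SD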;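 further: depolarization triggered by choline at its EC90 following an EC20 pre-addition; 0% = hemicholinium-3 full block and 100% = buffer-only control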
HEK293 CHT ctr: membrane potential effects in parental HEK293, counter-screen for CHT inhibitor project, cell-based, membrane potential dye. choline response; active = decrease or increase beyond buffer ±3SD. AID 493222, 2011. shares compounds with CHT inh. 2,400 tested, 4% active. membrane potential ratio readout (active if shifted either direction beyond buffer ±3SD; no single direction) at 10 µM;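 further: parental cells lack the transporter so any hit is non-specific; ratio is peak minus trough fluorescence over baseline after EC90 choline challenge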
* hit, by the source's call; i = inactive; nt = not tested or not shown. Only some compounds are listed: those with a hit (about 2% of all), similar ones and a draw of the others.

SMILES	CHT allo act	CHT inh	Kir21 block	H9c2 TAG inh	CHT inh conf	HEK293 CHT ctr
Cc1ccc(C2(CC(=O)Nc3nccs3)CCOC(C(C)C)C2)cc1 (stereo unspecified)	i	i	0.01	nt	nt	nt
Cc1cccc(N2CCN(C(=O)CCCn3c(=O)[nH]c4ccsc4c3=O)CC2C)c1 (stereo unspecified)	i	-10.9*	-1.29	nt	18.7%*	i
NC(=O)CC(NC(=O)c1ccc(Br)cc1)c1ccc(N2CCCCCCC2)c([N+](=O)[O-])c1 (stereo unspecified)	i	-5.34*	1.24	-9.0	65.1%*	i
Cn1c(=O)c2c(nc(CN3CCN(C(=O)c4ccco4)CC3)n2CC(=O)C(C)(C)C)n(C)c1=O	i	i	0.67	nt	nt	nt
CN(C)S(=O)(=O)n1cc(/C=C(\NC(=O)c2ccccc2F)C(=O)NCCCn2ccnc2)c2ccccc21	nt	nt	-2.1	nt	nt	nt
CC(NS(=O)(=O)c1ccc(OCC(=O)NCc2ccncc2)cc1)c1ccccc1 (stereo unspecified)	i	i	0.68	nt	nt	nt
Cc1cccc(-c2nc(CN3CCCC(C(=O)NC4CCCCC4)C3)c(C)o2)c1 (stereo unspecified)	i	-5.75*	0.22	-23.7	i	i
Cc1nn(CC(=O)Nc2ccc(Cl)cn2)c(C)c1Br	i	i	-0.76	nt	nt	nt
S=c1nc(-c2sccc2OCc2ccc(Cl)cc2Cl)[nH][nH]1	i	-5*	-0.88	9.7	69.7%*	i
CN1Cc2sc(N)c(C#N)c2CC1(C)C	i	-8.96*	-0.12	-6.9	32.9%*	i
CCCCCCCCC[n+]1cccc2c3ccccc3ccc21	i	-6.78*	-10.4*	nt	59.0%*	i
OC(CNCC#Cc1ccccc1)c1ccccc1 (stereo unspecified)	i	-6.84*	-0.34	4.2	52.4%*	i
CCN(CCNC(=O)CN1CCN(Cc2ccc(Cl)cc2)C1=O)c1ccccc1	i	-6.17*	-2.91	-42.5	66.3%*	i
N=C1CCCN1CC(=O)c1ccc(Br)cc1	i	-19.2*	0.11	nt	1.5%*	i
Cc1nnc(NCc2cccc(Cl)c2)c2ccccc12	i	-10.2*	0.01	nt	20.0%*	i
O=C1CCC(=O)N1c1ccc(NC2CCN(Cc3ccccc3)CC2)c([N+](=O)[O-])c1	i	i	-1.04	-12.4	nt	nt
COc1ccc(/C=C2\CCCC(C(=O)C(F)(F)F)=C2O)cc1OC	i	i	1.07	nt	nt	nt
Cc1ccc(Oc2ccc(S(=O)(=O)NCC(C)(C)N3CCOCC3)cc2)cc1	i	-6.4*	-1.04	nt	39.8%*	i
CC1=NC(C)(C)Cc2cc(C)c(C)cc21	i	-8.21*	-0.39	-31.3	41.6%*	i
O=C(NC1CCCCCCC1)NC1CCCCC1	i	-5.67*	0.97	11.3	i	i
Oc1ccc(CCNc2ncnc3ccc(Cl)cc23)cc1	i	i	0.98	-29.2	nt	nt
CC(C)(C)C(=O)Nc1scc(-c2ccc(-c3ccccc3)cc2)c1C(=O)O	i	-7.45*	0.75	nt	36.5%*	i
COC(=O)NNC(=O)C(C)Oc1ccc(Cl)cc1Cl (stereo unspecified)	i	i	0.68	nt	nt	nt
COc1cc(C(=O)OCC(=O)N2c3ccccc3NC(=O)C2(C)C)ccc1OCC(C)C	i	i	2.18	3.1	nt	nt
CCc1nnc(NS(=O)(=O)c2ccc(NC(=O)COc3ccc4ccccc4c3)cc2)s1	i	-5.83*	-0.93	-8.4	i	i
SMILES	CHT allo act	CHT inh	Kir21 block	H9c2 TAG inh	CHT inh conf	HEK293 CHT ctr
CC(NC(=O)/C(=C/c1cccc([N+](=O)[O-])c1)NC(=O)c1ccco1)C(=O)O (stereo unspecified)	i	i	-0.35	nt	nt	nt
Cc1cccc(OCCOC(=O)c2c(-c3ccccc3)noc2C)c1	i	-5.42*	2.13	nt	i	i
COc1ccccc1NC(=O)Cc1nnc(SCC(=O)NC2=NCCS2)n1C	i	i	0.04	nt	nt	nt
CCCCc1n[nH]c2c1/C(=N/OCC)CC(C)(C)C2	i	i	-1.54	13.1	nt	nt
COc1ccc(-c2csc3ncnc(NCCCO)c23)cc1	i	-5.78*	0.68	-0.4	59.5%*	i
O=C(Nc1c(C(=O)N2CCC(N3CCCCC3)CC2)oc2ccccc12)c1ccc(F)cc1	i	-13.1*	-0.08	nt	0.9%*	i
O=C(COc1ccc(F)cc1Br)NCC1(N2CCOCC2)CCCCC1	nt	nt	nt	5.6	nt	nt
CCCOc1ccc(Br)cc1CSC(=N)N	i	-6.07*	-8.18*	nt	33.0%*	i
O=C(NCC1CCCO1)c1ccc(CNS(=O)(=O)c2cccc(Cl)c2)cc1 (stereo unspecified)	i	i	1.66	-4.3	nt	nt
COc1cccc(/C=N/Nc2cc(Cl)nc(C)n2)c1O	i	-6.39*	-0.03	20.1	i	i
CCCOc1ccc(C(=O)NNC(=S)NC(=O)c2ccco2)cc1	i	-7.95*	-0.62	2.5	54.3%*	i
O=C(NNC1=C(C(=O)C(F)(F)F)CCC1)c1cccc(Cl)c1	i	-9.77*	-0.97	nt	40.1%*	i
N#Cc1cccc(NC(=O)c2cc(C3CCCCN3C(=O)c3ccccn3)on2)c1 (stereo unspecified)	nt	nt	nt	-4.0	nt	nt
CCOC(=O)c1c(CSc2ccccc2)n(C)c2cc(Br)c(O)c(CN(C)C)c12	i	i	-1.24	19.1	nt	nt
CN(C)S(=O)(=O)c1ccc(C(=O)Nc2ccc(S(=O)(=O)NC3=NCCCCC3)cc2)cc1	i	i	1.09	13.4	nt	nt
CC(=O)NC(Cc1ccc(C(C)C)cc1)C(=O)NC1CCN(C(=O)c2cccc(C)c2)CC1 (stereo unspecified)	i	i	-1.4	-1.4	nt	nt
Cc1cccc(NC2=C(NCCO)C(=O)c3ccccc3C2=O)c1	i	-7.71*	-0.04	nt	45.4%*	2.52*
COc1cccc(CNS(=O)(=O)c2cc3c4c(c2)CCN4C(=O)CC3)c1	i	i	0.72	3.5	nt	nt
CCOC(=O)c1c(C)c(C(=O)N2CCc3ccccc3C2)c(C)n1CC	i	-5.84*	1.35	nt	38.6%*	i
CC(=O)c1ccc(S(=O)(=O)N2CCCC(N(C)CCc3ccccn3)C2)cc1 (stereo unspecified)	i	i	-0.3	nt	nt	nt
